# Screening data from PubChem.
# Rows were chosen to be rich in hits. Some 7.3% of all compounds tested hit in one or more screens of this group.
# AmpC detergent – qHTS Inhibitors of AmpC Beta-Lactamase (assay with detergent). AID 485294, 2010. Potency, µM (doses to about 114 µM), without a hit: at the highest dose activity change, negative = inhibition, actives largely listed as inhibitors. AmpC hydrolysis of nitrocefin, absorbance 480 nm, 0.01% Triton. actives 0.041% (n = 370,000);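 note: potency is the fitted concentration of half-maximal effect; 0% = no-compound wells and -100% = no-enzyme wells; nearly all actives have a fitted effect of over 25% in size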
# Target sequence (P00811 whole entry, looked up): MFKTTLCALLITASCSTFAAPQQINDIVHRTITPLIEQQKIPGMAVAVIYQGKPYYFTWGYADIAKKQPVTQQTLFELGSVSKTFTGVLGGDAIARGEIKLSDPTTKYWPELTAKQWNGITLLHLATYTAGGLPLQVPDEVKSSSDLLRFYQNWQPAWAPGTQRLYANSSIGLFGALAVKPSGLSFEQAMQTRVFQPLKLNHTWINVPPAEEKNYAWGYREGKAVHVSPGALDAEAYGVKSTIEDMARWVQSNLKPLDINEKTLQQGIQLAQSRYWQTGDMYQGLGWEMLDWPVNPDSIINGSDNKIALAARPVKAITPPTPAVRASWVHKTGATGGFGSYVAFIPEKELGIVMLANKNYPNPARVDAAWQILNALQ
#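 20 mM phosphate pH 7.0 + 0.01% (detergent screen) or 0.0001% Triton X-100; 5.3 nM AmpC reagent; cpd preinc 15 min RT; nitrocefin (800 uM stock) to start; A480 q20 s × 4 min; Activity was normalised to no-enzyme and no-compound control wells.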
# FMDV antiviral – High Throughput Screening for Foot and Mouth Disease Virus Antivirals; FMDV antiviral cell-based qHTS; Potency, µM (titrated, usually from 57.9 µM), inactives show top-dose activity change, negative = inhibition, most hits filed as inhibitors; actives 1.2% (n = 410,000); calls by dose curve; tested in HEK293T cells; note: read-out not given here; potency is the fitted concentration of half-maximal effect; nearly all actives have a fitted effect of over 45% in size
# HCV inh – qHTS Assay for Inhibitors of Hepatitis C Virus (HCV); Potency, µM (top dose mostly 41.8 µM), inactives show at the top dose activity change, negative = inhibition, actives largely listed as inhibitors; Huh7.5.1 HCVcc-Cre infection, luciferase reporter, 44 h; actives 3.4% (n = 340,000); note: potency is the fitted concentration of half-maximal effect
#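 After 44 h co-culture of compound, cells and HCVcc-Cre (~0.5 moi), substrate is added for 15 min at room temperature and luciferase measured over 15 sec. Cells were seeded at 1,000/well and pre-cultured 4 h.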
# HCMV inh – qHTS Assay for inhibitors of the human cytomegalovirus (HCMV); HFF cells, HCMV-luciferase reporter, 72 h; active compounds read low; activity change, negative = inhibition, % at 57.5 µM; actives 4.5% (n = 410,000); in the data active = activity change below about -60%; inconclusive = no clear call, values can overlap the other calls; inactive = above about -39%
#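 Cell-based, HFFs, 1000 cells/well, 16 h 37C; cpds in DMSO + HCMV-luc, MOI 1 PFU/cell; 72 h 37C; OneGlo luminescence after 5 min RT; norm. to buffer vs Salinomycin 10uM.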
# AmpC no deterg – qHTS Inhibitors of AmpC Beta-Lactamase (assay without detergent); P00811; AmpC nitrocefin hydrolysis, absorbance 480 nm, 0.0001% Triton; Potency, µM (highest dose often 57.1 µM), for the others: at the top dose activity change, negative = inhibition, actives largely listed as inhibitors; actives 0.52% (n = 330,000); AID 485341, 2010;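 note: potency is the fitted concentration of half-maximal effect; plate controls were no compound for no effect and no enzyme for full effect; nearly all actives have a fitted effect of over 20% in size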
#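 20 mM phosphate pH 7.0 + 0.01% (detergent screen) or 0.0001% Triton X-100; 5.3 nM AmpC reagent; cpd preinc 15 min RT; nitrocefin (800 uM stock) to start; A480 q20 s × 4 min; Activity was normalised to no-enzyme and no-compound control wells.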
# Starred values were filed as active, the others as inactive; ? = inconclusive; nt = no result shown; ! = a repeat was not active; [ ] = another dose, or the depositor's remark. Unless noted, calls come from the whole dose curve; as a rule, active = well fitted curve in the direction sought with a large enough effect; inconclusive = small, poorly fitted or top-dose-only effect, or another doubt; inactive = no such curve, though single readings can be large; an effect the other way counts as inactive or inconclusive. Unless noted, % is set by controls: 0 for no effect and ±100 for the full control effect.
SMILES,AmpC detergent,FMDV antiviral,HCV inh,HCMV inh,AmpC no deterg
COc1ccc(OC)c(NC(=O)c2cc(-c3c(C)cc(C)cc3O)n[nH]2)c1,-9%,-24%,10µM*,9,4%
O=C(OCc1nc2ccccc2s1)c1cccs1,-9%,11%,15%,-62*,nt
COC(=O)CC(=O)O[C@H]1C=C[C@@H](NC(=O)OC(C)(C)C)C1,nt,-7%,32µM*,-16,nt
NC(=O)C1CCN(c2nc(-c3ccccc3)nc3ccccc23)CC1,3%,-27%,?,-15,12%
CN(CC(=O)Nc1ccc(Cl)c(C(F)(F)F)c1)C(=O)c1cc(-c2ccncc2)nc2ccccc12,-6%,28µM*,?,-33,-24%
CN(N)c1nc(-c2ccccc2)nnc1C(F)(F)F,-8%,0%,-14%,-105*,-27%
O=C(Cn1cnc2cc([N+](=O)[O-])ccc2c1=O)Nc1cccc(S(=O)(=O)N2CCCCC2)c1,nt,?,5.6µM*,?,nt
O=C(Nc1ccc(Cl)c(S(=O)(=O)N2CCCC2)c1)c1nn(CCO)c(=O)c2ccccc12,-17%,?,?,-25,121%
COc1cc(Nc2c3c(nc4ccccc24)CCCC3)cc(OC)c1OC,-6%,-10%,-21%,-36,-15%
Cc1ccc(-c2nnc(Nc3cccc(O)c3)c3ccccc23)cc1S(=O)(=O)NCC1CCCO1 (stereo not drawn),2%,13%,nt,?,nt
CC(CN1CCc2nnc(CNC(=O)c3cccc(F)c3)n2CC1)c1ccccc1 (stereo not drawn),nt,-6%,nt,nt,nt
Cc1ccc(S(=O)(=O)n2cc(C=O)c3ccccc32)cc1,-2%,3%,-28%,26,-20%
C[C@@]12C(=O)N(c3cccc(F)c3)C(=O)N1[C@@H]1c3ccccc3OC[C@@H]1[C@H]2c1ccccc1,nt,?,?,-101*,-21%
O=C1NC(=O)N(Cc2ccco2)C(=O)/C1=C/c1ccc(-c2cccc([N+](=O)[O-])c2)o1,?,32µM*,6%,nt,35µM*
COC(=O)C1=C(c2ccccc2OCc2ccccc2)C[C@@H]2CC[C@H]1N2C(=O)NCc1ccc([N+](=O)[O-])cc1,-4%,-14%,13µM*,15,-8%
CNCCc1cnc[nH]1,nt,7%,nt,nt,nt
O=C(COC(=O)c1cc([N+](=O)[O-])ccc1NCCO)Nc1ccc2c(c1)OCO2,0%,?,11µM*,-9,-17%
COC(=O)[C@]12C[C@H](CC(=O)NCC34CC5CC(CC(C5)C3)C4)C(=O)N(Cc3ccc4c(c3)OCO4)C1=C[C@H](COCc1ccccc1)O[C@@H]2C,nt,nt,nt,-63*,nt
COc1cccc(NC(=O)C2C3C=CC4(O3)C2C(=O)N(CCCN2CCCC(C)C2)C4C(=O)NC2CCCCC2C)c1 (stereo not drawn),-9%,-10%,?,11,3%
CCCN1CCN(C(=O)c2cc3c(s2)-c2ccccc2OC3)CC1,?,51%,-9%,61,119%
CC(C)CN(C(=O)COC(=O)CSc1ccccc1F)c1c(N)n(Cc2ccccc2)c(=O)[nH]c1=O,?,-18%,7%,4,?
CC(C)(C)NC(=O)C(c1ccco1)N(C(=O)Cn1nnc(-c2ccc(F)cc2)n1)c1cccc(F)c1 (stereo not drawn),-1%,12%,?,13,-26%
OC(COc1ccc(OCC(O)CN2CCCCCC2)cc1)CN1CCCCCC1 (stereo not drawn),-1%,-19%,7.1µM*,nt,-9%
Cc1cccc(C(=O)NNC(=O)C2CCN(C(=O)OC(C)(C)C)CC2)c1,-6%,-12%,10%,3,1%
Cc1ccc(-c2nnc(N3CCC(C)CC3)c3ccccc23)cc1C,1%,20µM*,?,-27,-17%
SMILES,AmpC detergent,FMDV antiviral,HCV inh,HCMV inh,AmpC no deterg
Cc1ccc2nsnc2c1-n1c(C)nc2ccccc2c1=O,-6%,-1%,?,-9,1%
Cc1cccc(CSc2nc3c(cc2C#N)CN(C)CC3)c1,-2%,3%,14µM*,33,79%
CC1=C(c2ccc(C(C)C)cc2)S(=O)(=O)N=C1N1CCN(c2ccccc2F)CC1,28%,6%,nt,-62*,nt
COc1ccc(CNS(=O)(=O)c2cc(Br)cc3c2N(C(C)=O)C(C)C3)cc1 (stereo not drawn),2%,18%,19%,-39,-21%
COc1ccccc1N1CCN(Cc2nc(-c3ccc(F)cc3)oc2C)CC1,11%,?,22µM*,-12,158%
Nc1ccc(S(=O)(=O)O)cn1,-4%,-24%,?,-69*!,-12%
NNc1ccc([N+](=O)[O-])c2[nH][nH]c(=O)c12,nt,-20%,nt,-31,nt
C=CCN1C[C@@H](COCc2ccccc2)OCCS1(=O)=O,nt,nt,nt,-14,nt
COC(=O)[C@]12CCCCC=C1N(Cc1ccc3c(c1)OCO3)C(=O)[C@H](CC(=O)N1CCCC1)C2,nt,-14%,nt,15,nt
Cc1ccc(NCSc2ccc(Cl)cc2)cc1,nt,28%,10µM*,52,nt
Cn1cccc1/C=C1\CC(C(C)(C)C)C/C(=C\c2cccn2C)C1=O (stereo not drawn),0%,-20%,2.5µM*,-25,-1%
O=C(O)c1ccc(NC2=C/C(=N/S(=O)(=O)c3ccccc3)c3ccccc3C2=O)cc1,4%,11µM*,6.3µM*,-101*,-37%
Fc1ccccc1Nc1nc(N2CCOCC2)nc(N2CCOCC2)n1,-11%,-27%,?,19,-20%
Clc1ccccc1Cc1cn2cc(-c3ccccc3)nc2s1,23%,-20%,nt,76,nt
CN1CCN(C(=O)C2CCN(S(=O)(=O)c3ccc4c(c3)oc(=O)n4C)CC2)CC1,-3%,-26%,8%,56,-18%
O=C(CCn1cnc2ccccc2c1=O)Nc1ccc(Cl)c(Cl)c1,-4%,-14%,-9%,-74*,-17%
Cc1ccc(S(=O)(=O)/N=C2/C=C(C3C(=O)CC(C)(C)CC3=O)C(=O)c3ccccc32)cc1,-3%,-34%,-36%,-24,-35%
COc1cc(/C=N/NC(=O)CN2CCCCC2)ccc1OCc1ccc(Br)cc1,?,-3%,10µM*,-14,-12%
Cc1ccc(-c2ccc(/C=N/NC(N)=S)o2)cc1,1%,34%,11µM*,99,-49%
CSc1cccc(NC(=O)C2CCCN(c3ncnc4c3nc3n4CCCCC3)C2)c1 (stereo not drawn),?,?,22µM*,?,39%
Cc1cccc(NC(=O)c2nc[nH]c2C(=O)Nc2ccccc2F)c1,nt,-23%,nt,-30,nt
